# High-throughput results (PubChem)
# GLA inh pH 4.5: qHTS Assay for Inhibitors of Human alpha-Galactosidase at pH 4.5. Alpha-galactosidase A (Homo sapiens), P06280. purified enzyme, 4-MU-alpha-Gal fluorescence, pH 4.5. activity change, negative = inhibition, % at 105 µM. 230,000 tested, under 10 active;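 further: 0% = full activity with enzyme and -100% = basal without enzyme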
# Target sequence (P06280 whole entry, looked up): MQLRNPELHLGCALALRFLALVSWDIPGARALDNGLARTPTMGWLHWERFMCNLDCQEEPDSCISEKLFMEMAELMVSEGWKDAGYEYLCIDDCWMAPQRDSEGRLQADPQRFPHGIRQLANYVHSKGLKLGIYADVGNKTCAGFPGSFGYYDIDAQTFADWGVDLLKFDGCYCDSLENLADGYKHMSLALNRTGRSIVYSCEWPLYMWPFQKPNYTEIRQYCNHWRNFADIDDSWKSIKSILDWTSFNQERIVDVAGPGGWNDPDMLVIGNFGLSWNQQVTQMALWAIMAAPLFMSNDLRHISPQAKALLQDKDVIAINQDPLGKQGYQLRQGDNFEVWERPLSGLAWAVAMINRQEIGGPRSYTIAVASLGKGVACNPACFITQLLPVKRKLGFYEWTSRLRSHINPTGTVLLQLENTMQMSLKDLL
# HTT ATP protect: qHTS Multiplex Assay to Identify Dual Action Probes in a Cell Model of Huntington: Cytoprotection (ATP) | AID 1471, 2008 | Potency, µM (doses to about 56.4 µM), for inactives: cytoprotection (ATP increase), most hits filed as activators | 230,000 tested, 0.14% active | PC12 HTT-Q103 induced, cytoprotection, ATP luminescence, 40 h; further: potency means the concentration at half of the fitted maximal effect; % of control where 0% means no effect; nearly all actives have a fitted effect of over 45% in size
#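 Compounds were screened for protection of PC12 cells against cell death after tebufenozide induction (100 nM final) of mutant Huntingtin exon 1 (Q103) fused to GFP.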
# GLA spleen mod: qHTS Assay for Inhibitors and Activators of Human alpha-Galactosidase From Spleen Homogenate; Potency, µM (doses to about 80 µM), for inactives: at the highest dose activity change, negative = inhibition, hits mostly inhibitors; Alpha-galactosidase A (Homo sapiens), P06280; 240,000 tested, 0.008% active; human spleen homogenate, 4MU-alpha-Gal fluorescence, 40 min;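 further: potency means the concentration at half of the fitted maximal effect; 0% = enzyme with vehicle and -100% = no enzyme basal signal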
#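 Human spleen homogenate (1 ug) as enzyme source, 4-methylumbelliferyl-alpha-D-galactopyranoside 1 mM final, citrate/phosphate pH 5.0 with 0.01% Tween-20. Compounds 40 min at 37C, NaOH/glycine stop; fluorescence Ex 365/Em 440, Hill-fit AC50.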
# HttQ103 aggreg: qHTS Multiplex Assay to Identify Dual Action Probes in a Cell Model of Huntington: Aggregate Formation (GFP); Potency, µM (top dose mostly 46.1 µM), inactives show at the highest dose activity change, negative = inhibition, most hits filed as inhibitors; AID 1688, 2009; PC12 HttQ103-GFP aggregates, Acumen cytometry, 40 h; 220,000 tested, 1.1% active; further: potency means the concentration at half of the fitted maximal effect; on the % scale 0 is the no-effect control and ±100 the full control effect; nearly all actives have a fitted effect of over 60% in size
#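 PC12/HTTQ103-GFP, ecdysone-inducible; teb 100 nM; cpd qHTS titration; GFP aggregates read on laser cytometer, Ex 488/Em 500-530 nm.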
# ERK EGF inh: qHTS Assay for Inhibitors of the ERK Signaling Pathway using a Homogeneous Screening Assay; Stimulation with EGF; HEK293-V1b, EGF-stimulated phospho-ERK AlphaScreen; Potency, µM (series often up to 11.5 µM), inactives show at the highest dose activity change, negative = inhibition, most hits filed as inhibitors; 130,000 tested, 0.41% active; AID 1454, 2008;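 further: potency means the concentration at half of the fitted maximal effect; plate controls were stimulated vehicle wells for no effect and unstimulated vehicle basal for full effect; nearly all actives have a fitted effect of over 55% in size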
#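 Compounds are titrated over HEK293-V1b cells kept overnight in 1% FBS. After 30 min at 37C, EGF (25 nM final) triggers ERK phosphorylation for 5 min, measured by AlphaScreen in lysates.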
# Numbers without * were called inactive; ? = inconclusive; / = no result shown; ! = repeats disagree; [ ] = another dose, or the depositor's remark. An excerpt weighted towards active compounds, which were near 1.2% of everything screened. The call rests on the fitted dose curve; in most records, active means well fitted curve in the direction sought with a large enough effect; inconclusive means small, poorly fitted or top-dose-only effect, or another doubt; inactive means no such curve, though single readings can be large; an effect the other way counts as inactive or inconclusive.
SMILES,GLA inh pH 4.5,HTT ATP protect,GLA spleen mod,HttQ103 aggreg,ERK EGF inh
CCC1CCCCN1S(=O)(=O)c1ccc(C(=O)Nc2nnc(-c3cccs3)o2)cc1 (centres undefined),-4,28%[10 µM],-7%,11µM*,-15%
NC1=NCCCC1,0,-13%,-28%,/,-7%
CCCCC[C@H](O)/C=C/C=C\C=C\[C@@H](O)C/C=C\CCCC(=O)O,-2,26%,0%,/,7%
CCOC(=O)c1ccc(NC(=S)NCCC2=CCCCC2)cc1,2,-2%[10 µM],-6%,-5%,-1%
CC(CC(C)(C)C)CP(=O)(O)CC(C)CC(C)(C)C (centres undefined),/,/,6%,/,/
C=CCNc1nc(-c2sc(NC(=O)CC)nc2C)cs1,-16,-19%[10 µM],2%,?,-4%
Clc1ccc(CSc2nnc(-c3ccncc3)o2)cc1,3,-1%,8%,10µM*,/
Clc1ccc([C@@H](c2ccccc2Cl)C(Cl)Cl)cc1,/,-9%[1.9 µM],/,/,/
COC(=O)CCC(=O)OC1(C)C(=O)C=C2C=C(C3CC3)N(c3ccc(OC)cc3)C=C2C1=O (centres undefined),8,24%[10 µM],-2%[17.5 µM],/,/
CCOC(=O)N1CCC(c2cc(=O)n3[nH]c(C)c(-c4ccc(F)cc4)c3n2)CC1,2,-21%,3%,11µM*,/
COc1cc(NC(=O)c2c(F)c(F)c(F)c(F)c2F)c(OC)cc1Cl,-14,7%[0.074 µM],-2%,20%,/
CCCCC(C)(C)[C@H](O)/C=C/[C@H]1[C@H](O)CC(=O)[C@@H]1C/C=C\CCCC(=O)O,-8,10%,11%,/,-14%
O=C(N/N=C/c1ccccc1OC(=O)c1ccc2c(c1)OCO2)c1ccccc1,-6,-73%[10 µM],-6%,5µM*,3%
Nc1ccc2c(c1)C(=O)C(=O)c1ccccc1-2,-8,-99%[10 µM],7%,0.79µM*,/
COc1ccc(CNC(=O)CN(Cc2ccccc2)S(=O)(=O)c2ccc(Cl)cc2)cc1,-3,-19%,-2%,?,/
O=C(O)c1cc(N(Cc2ccccc2O)Cc2ccccc2O)ccc1O,/,/,14%,/,/
CCCNC(=O)c1nnsc1S(=O)(=O)c1ccc(Cl)cc1,1,-144%,-7%,?,-5%
Nc1nc2c([nH]c(=S)n2C2OC(CO)C(O)C2O)c(=O)[nH]1 (centres undefined),-2,/,8%,/,15%
CC(C)[C@H](NC(=O)OC(C)(C)C)c1nnc(S(=O)(=O)Cc2c(F)cccc2Cl)o1,-7,-115%,-1%,10µM*,/
COc1ccccc1-n1c(-c2ccccc2)c[nH]c1=S,6,8%[10 µM],-7%,-10%,2%
CN(C)C(=O)Nc1ccc(Oc2ccc(Cl)cc2)cc1,/,/,-2%,/,/
CCCCc1nc2c(c3c1C[C@H](C)OC3)CN(S(=O)(=O)c1ccc(NC(C)=O)cc1)CC2,7,-6%[10 µM],11%[17.5 µM],/,/
CC(C)c1onc(C(=O)NC(C)c2ccccc2)c1[N+](=O)[O-] (centres undefined),1,-41%,9%,4.5µM*,-6%[57.5 µM]
COc1cc(OC)c([C@@H]2O[C@H](CO)[C@@H](O)[C@H](O)[C@H]2O)c(OC)c1,-10,-28%,12%,/,-8%
COc1ccccc1CC(=O)Nc1ccc2c(c1)CCC2,4,10%[10 µM],-3%,1%,-4%
SMILES,GLA inh pH 4.5,HTT ATP protect,GLA spleen mod,HttQ103 aggreg,ERK EGF inh
O=C(CSCc1nc2ccccc2[nH]1)N1CCN(c2cccc(Cl)c2)CC1,-3,-32%,1%,25µM*,/
O=C(N/N=C/c1cc([N+](=O)[O-])ccc1O)c1ccc2c(c1)OCCO2,-17,25%[10 µM],6%,14µM*,3%
CCCCN(c1ccccc1)c1ncnc2nc[nH]c12,5,-2%,-7%,?,3%
CC(C)(COP(=O)(O)OP(=O)(O)OC[C@H]1O[C@@H](n2cnc3c(N)ncnc32)[C@H](O)[C@@H]1OP(=O)(O)O)C(O)C(=O)NCCC(=O)NCCS (some centres undefined),/,11%,/,-2%,/
Cc1cccc(N2CCN(C(=O)c3ccccn3)CC2C)c1 (centres undefined),0,-3%,3%,-3%,0%
COc1ccc(C(=O)NNC(=S)NC(=O)c2ccco2)cc1,-3,-46%,-4%,20µM*,/
Cc1ccnc(N2C(=O)c3cccc4c([N+](=O)[O-])ccc(c34)C2=O)c1,-8,-2%[10 µM],-3%,18µM*,/
CCN(CC)CCC(=O)N1c2ccccc2Sc2ccc(C(F)(F)F)cc21,/,71%,/,7%,/
O=P(O)(O)O,/,-7%,13%,2%,/
COc1ccc(Nc2ccc(S(=O)(=O)N3CCCCCC3)cc2[N+](=O)[O-])cc1,9,8%[10 µM],0%,-16%,20µM*
CC(CCC(=O)O)C1CCC2C3C(O)C[C@@H]4CC(O)CC[C@@]4(C)C3CC(O)[C@]12C (some centres undefined),1,/,-26%,/,24%
Cc1nn(-c2ccccc2)c(C)c1C(=O)OCC(=O)c1c(N)n(CC(C)C)c(=O)n(C)c1=O,-4,-15%[10 µM],1%,5µM*,/
CCCc1ccc(OCc2ccc(C(=O)N3CCN(c4ccccn4)CC3)o2)c(OC)c1,-11,-16%[0.074 µM],1%,18µM*,/
Clc1ccccc1-c1nc(Nc2ccncc2)c2ccccc2n1,/,-29%,2%,/,/
Cc1nn(Cc2ccc(Cl)c(Cl)c2)c(C)c1NC(=O)c1cc(CC(C)C)on1,-11,15%,4%,10µM*,/
CCC(=C(c1ccc(OC)cc1)c1ccc(OC)cc1)c1cn(CC(O)CN2CCN(C)CC2)c2ccccc12 (centres undefined),-7,-99%,2%,16µM*,/
O=C(NCCC1=CCCCC1)NC12CC3CC(CC(C3)C1)C2,-5,-11%[10 µM],4%,22µM*,10%
CN(C)C=Nc1c(C(=O)c2ccccc2)sc2nccc(N(C)C)c12,2,/,1%,6.3µM*,-4%
Cc1ccc(-n2c(C)c([N+](=O)[O-])c3ccc(O)c(CN(C)C)c32)cc1,1,-4%,0%,2.5µM*,/
COc1cccc(-c2nnc(NC(=O)c3ccc(S(=O)(=O)N4CC(C)OC(C)C4)cc3)o2)c1 (centres undefined),-5,-33%[10 µM],-1%,4µM*,/
N#Cc1c(NC(=O)Cn2c(=O)oc3ccccc32)oc(-c2ccccc2)c1-c1ccccc1,-10,9%,5%,20µM*,/
CCOc1cc(/C=C2/SC(=S)NC2=O)ccc1OC(=O)c1ccco1,-2,-124%,-12%,14µM*,-6%
O=C(N/N=C/c1ccccc1O)C1(O)c2ccccc2-c2ccccc21,8,32%[1.9 µM],10%,10µM*,0%
NCC(O)COc1cccc2ccccc12 (centres undefined),/,-5%,-4%,/,/
CCN1C(=O)[C@@H]2[C@H]3C(=CC[C@H]2C1=O)C(=O)[C@H]1OC1[C@H]3O (some centres undefined),/,2.8µM*,-5%[17.5 µM],/,/
